A short description of the assay: antiviral protection of cells from WNV – synthesized analogs, SAR follow-up (AID 2238). The note with it: West Nile virus CPE inhibition in cells; max CPE inhibition: measured here: maximum CPE inhibition observed, at 40 µM, stronger effect = higher value unless noted; series mostly up to 40 µM.

Active and inactive are the calls of the source. No rule for the calls is given here.

Regarding `COc1ccc(-c2csc(NC(=O)c3cccc(Cl)c3)n2)cc1`, the max CPE inhibition amounted to 1.98% and the call was inactive.
As for `COc1ccc(-c2csc(NC(=O)c3ccccc3F)n2)cc1`, the max CPE inhibition amounted to 1.03% and the outcome was inactive.
In the case of `O=c1c2cccc(Cl)c2nc2n1CCC2`, the max CPE inhibition is 1.83% and the outcome was inactive.
As for `CCCN(C(=O)c1ccccc1Cl)c1nc(-c2ccc(OC)cc2)cs1`, the max CPE inhibition amounted to 0.77% and the compound was called inactive.
In the case of `COc1cccc(C(NC(=O)c2ccccc2)c2ccc3cccnc3c2O)c1` (stereo not given), the max CPE inhibition was 5.83% [measured here: maximum CPE inhibition observed, at 5 µM, stronger effect = higher value] and the outcome was inactive.
As to `COc1ccccc1NC(=O)CSc1nc2ccccc2c(=O)n1-c1ccc(F)cc1`, the max CPE inhibition is 0.86% [measured here: maximum CPE inhibition observed, at 20 µM, stronger effect = higher value] and the call was inactive.
Take `O=C(Nc1nc(-c2ccc(Cl)cc2)cs1)c1ccc(I)cc1`: the max CPE inhibition was 0.78% and the outcome was inactive.
`CCOC(=O)C1(Cc2ccccc2C(F)(F)F)CCN(C2CCN(C(C)=O)CC2)CC1`: the max CPE inhibition is 1.58% [measured here: maximum CPE inhibition observed, at 20 µM, stronger effect = higher value] and the outcome was inactive.
With `O=c1c2cc(Cl)cc(Cl)c2nc2n1CCC2`, the max CPE inhibition worked out at 1.72% and the result was inactive.
As to `O=C(CSc1nc2ccccc2c(=O)n1-c1ccc(F)cc1)Nc1ccc2c(c1)OCCO2`, the max CPE inhibition turned out to be 2.5% and the compound was called inactive.
Turning to `O=C(Nc1nc(-c2ccc(Cl)cc2)cs1)c1ccccc1F`, the max CPE inhibition came out at 1.34% and the compound was classed as inactive.
In the case of `COc1ccc(-c2csc(N(Cc3ccccc3)C(=O)c3ccccc3Cl)n2)cc1`, the max CPE inhibition came out at 2.87% and the compound was called inactive.
Taken in the same sequence, the figures for `O=c1c2cc(Br)ccc2nc2n1CC/C2=C/c1ccccc1` were 1.37% and “inactive”.
Regarding `COc1ccc(-c2csc(N(C(=O)c3ccccc3Cl)C(C)C)n2)cc1`, the max CPE inhibition worked out at 1.92% and the compound was called inactive.
For `COc1ccc(-c2csc(NC(=O)c3ccccc3Cl)n2)cc1`, the max CPE inhibition turned out to be 1.74% and the outcome was inactive.
For `COc1cccc(-n2c(SCC(=O)Nc3ccc4c(c3)CCC4)nc3ccccc3c2=O)c1`, the max CPE inhibition was 26.8% [measured here: maximum CPE inhibition observed, at 20 µM, stronger effect = higher value] and the result was inactive.
In the case of `O=C(Nc1nc(-c2ccccc2)cs1)c1ccccc1Cl`, the max CPE inhibition was 0.47% [measured here: maximum CPE inhibition observed, at 0.16 µM, stronger effect = higher value] and the result was inactive.
In the case of `CCN(CC)CCCNC(=S)N1CCN(c2nc(-c3ccc(F)cc3)cs2)CC1`, the max CPE inhibition was 29.4% [measured here: maximum CPE inhibition observed, at 20 µM, stronger effect = higher value] and the call was inactive.
As for `O=c1c2cc([N+](=O)[O-])ccc2nc2n1CCC2`, the max CPE inhibition is 0.23% [measured here: maximum CPE inhibition observed, at 1.25 µM, stronger effect = higher value] and the outcome was inactive.
The like results for `CC1CC(C)CN(C(=O)CSc2nc3ccccc3c(=O)n2-c2ccc(F)cc2)C1` (stereo not given) were, in that order, 2.88% and “inactive”.
Taken in the same sequence, the figures for `CC(=O)Nc1ccc2nc3n(c(=O)c2c1)CCC3` were 2.33% and “inactive”.
For the compound `COc1ccc(-c2csc(NC(=O)c3ccc(Cl)cc3)n2)cc1`, the max CPE inhibition stood at 6.01% and the compound was called inactive.
Consider `O=c1c2cc(I)ccc2nc2n1CCC2`, for which the max CPE inhibition was determined as 0.68% and the result was inactive.
Consider `Cc1cccc2c1-c1sc(C(=O)NCCCN3CCCC(C)C3)cc1CO2` (stereo not given), for which the max CPE inhibition was 12.1% [measured here: maximum CPE inhibition observed, at 10 µM, stronger effect = higher value] and the result was inactive.
`COc1ccc(NC(=O)CSc2nc3ccccc3c(=O)n2-c2ccc(F)cc2)cc1`: the max CPE inhibition amounted to 2.96% and the call was inactive.
Consider `Oc1ccccc1C(Nc1nccs1)c1ccc2cccnc2c1O` (stereo not given), for which the max CPE inhibition was 8.25% [measured here: maximum CPE inhibition observed, at 5 µM, stronger effect = higher value] and the call was inactive.
With `COc1ccc(-c2csc(N(CCCN(C)C)C(=O)c3ccccc3F)n2)cc1`, the max CPE inhibition is 3.61% [measured here: maximum CPE inhibition observed, at 80 µM, stronger effect = higher value] and the call was inactive.
Consider `Cc1ccc2nc3n(c(=O)c2c1)CCC3`, for which the max CPE inhibition worked out at 2.12% and the call was inactive.
As for `Cc1cccc2nc3n(c(=O)c12)CCC3`, the max CPE inhibition turned out to be 1.92% and the call was inactive.
Turning to `O=[N+]([O-])c1ccc2c(c1)C(O)N1CCCC1=N2` (stereo not given), the max CPE inhibition was 1.83% and the compound was called inactive.

The record behind these values is PubChem BioAssay AID2238 (Southern Research Specialized Biocontainment Screening …, 2010).
